PLK1 PBD block = PLK1 (human) polo-box domain binding inhibition | P53350 | Potency, µM, for the others: max response, negative = inhibition, most hits filed as inhibitors | 360,000 compounds, 2.8% hits | AID 720504 | Plk1 PBD binding of FITC phosphopeptide, fluorescence polarization; note: series mostly up to about 57 µM; % is set by controls: 0 for no effect and ±100 for the full control effect; nearly all actives have a fitted effect of over 65% in size
Target sequence (P53350 whole entry, looked up, the tested form may be a part): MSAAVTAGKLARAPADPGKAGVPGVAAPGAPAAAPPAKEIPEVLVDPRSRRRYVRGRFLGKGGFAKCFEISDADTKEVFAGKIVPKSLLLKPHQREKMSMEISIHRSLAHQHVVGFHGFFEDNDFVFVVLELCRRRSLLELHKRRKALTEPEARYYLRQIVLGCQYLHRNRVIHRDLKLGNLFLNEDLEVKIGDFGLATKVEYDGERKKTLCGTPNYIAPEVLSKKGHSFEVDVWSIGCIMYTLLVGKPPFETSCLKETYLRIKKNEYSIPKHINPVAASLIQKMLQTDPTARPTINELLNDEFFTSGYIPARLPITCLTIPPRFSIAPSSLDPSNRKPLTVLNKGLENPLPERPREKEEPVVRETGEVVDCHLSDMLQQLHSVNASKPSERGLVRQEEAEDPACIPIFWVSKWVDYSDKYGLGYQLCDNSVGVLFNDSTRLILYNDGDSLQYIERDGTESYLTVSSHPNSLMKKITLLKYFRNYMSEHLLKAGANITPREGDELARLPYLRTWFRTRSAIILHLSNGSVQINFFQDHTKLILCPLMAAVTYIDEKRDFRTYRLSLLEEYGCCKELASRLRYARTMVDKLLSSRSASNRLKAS
BAZ2B inh = BAZ2B (human) inhibition | AlphaScreen BAZ2B-H3K14Ac peptide displacement | Potency, µM (series often up to 114 µM), for the others: at the top dose activity change, negative = inhibition, hits mostly inhibitors | 360,000 compounds, 4.4% hits; note: % is set by controls: 0 for no effect and ±100 for the full control effect; nearly all actives have a fitted effect of over 60% in size
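AlphaScreen displacement of biotin-H3(5-23)K14Ac peptide (50 nM final) from BAZ2B (50 nM final) in PBS pH 7.4, 0.01% Tween-20; complex preformed 30 min RT, then compounds (top 110 uM) 30 min RT, beads 20 min dark.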
G9a block = G9a (human) methyltransferase inhibition; Q96KQ7; G9a H3K9 monomethylation, AlphaScreen, 2 h; Potency, µM (series often up to 102 µM), for inactives: at the highest dose activity, negative = inhibition, most hits filed as inhibitors; 350,000 compounds, 8.8% hits; note: % is set by controls: 0 for no effect and ±100 for the full control effect; nearly all actives have a fitted effect of over 75% in size
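Signal arises when biotinylated H3K9 peptide, once monomethylated, bridges streptavidin donor and antibody-captured acceptor beads. Enzyme at 20 nM was preincubated 15 min with test compounds; peptide 500 nM and SAM 20 uM then reacted for 2 h.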
JMJD2A Tudor inh = blocks the human JMJD2A Tudor domain; AlphaScreen JMJD2A-Tudor / H3K4me3 peptide binding; O75164; AID 504339; 390,000 compounds, 4.4% hits; Potency, µM (top dose mostly 114 µM), without a hit: top-dose activity change, negative = inhibition, usual class: inhibitors; note: % is set by controls: 0 for no effect and ±100 for the full control effect; nearly all actives have a fitted effect of over 50% in size
VDR inh = vitamin D3 receptor (human) inhibition. Potency, µM, for the others: max response, negative = inhibition, actives largely listed as inhibitors. VDR-SRC2-3 peptide fluorescence polarization, 2 h. 400,000 compounds, 0.93% hits. P11473. AID 504847; note: % is set by controls: 0 for no effect and ±100 for the full control effect
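After 23 nl compound addition and a short centrifugation, plates sat for 2 hours at ambient temperature; polarization of fluorescence then indicated loss of VDR binding to peptide SRC2-3.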
HP1b binding inh = inhibitors of HP1-beta chromodomain binding to methylated histone tails | P83916 | AlphaScreen HP1-beta / biotin-H3K9me3 peptide binding | Potency, µM (doses to about 114 µM), inactives show top-dose activity change, negative = inhibition, usual class: inhibitors | 390,000 compounds, 0.56% hits; note: nearly all actives have a fitted effect of over 70% in size
Target sequence (P83916 whole entry, looked up): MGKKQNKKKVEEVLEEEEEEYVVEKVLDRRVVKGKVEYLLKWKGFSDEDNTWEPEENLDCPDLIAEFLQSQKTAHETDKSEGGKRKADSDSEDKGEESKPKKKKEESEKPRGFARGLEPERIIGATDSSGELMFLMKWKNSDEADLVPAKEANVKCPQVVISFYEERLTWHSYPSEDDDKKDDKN
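HP1-beta protein (50 nM final) preincubated 30 min at room temperature with biotinylated H3(1-18)K9me3 peptide (50 nM) in PBS pH 7.4, 0.01% Tween-20, then compound added for 30 min. AlphaScreen streptavidin donor/nickel chelate acceptor beads (10 ug/mL final), 30 min dark, luminescence read.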
* marks the source's active call; other numbers are inactive results; ? = inconclusive; · = not tested or not shown; [ ] = remark or other dose. In the library only some 11% were active in any assay of this set; here they are far more common. Calls come from the whole dose curve; as a rule, active = well fitted curve in the direction sought with a large enough effect; inconclusive = small, poorly fitted or top-dose-only effect, or another doubt; inactive = no such curve, though single readings can be large; an effect the other way counts as inactive or inconclusive. Potency is the fitted concentration of half-maximal effect.

SMILES | PLK1 PBD block | BAZ2B inh | G9a block | JMJD2A Tudor inh | VDR inh | HP1b binding inh
Cc1cc(-c2cn3ccccc3n2)c(C)n1-c1ccccc1 | -14.2% | ? | 50.1µM* | 56.2µM* | -13.5% | ?
COc1ccc(NC(=O)CS(=O)(=O)c2cccc(Cl)c2)cc1 | 21.2µM* | -15.8% | 5.2% | ? | ? | 10.9%
O=C1CSC(c2ccccc2)N1c1cccnc1 (stereo not drawn) | ? | -2.6% | -0.7% | ? | -26.7% | -1.1%
CCCCc1ccc(NC(=O)CN(C)CC(=O)Nc2ccccc2Cl)cc1 | -8.1% | 4.6% | 10.2% | -10.3% | -0.1% | 27.3%
O=C(CSC1=NS(=O)(=O)c2cc(Cl)ccc2N1)NCc1ccccc1 | 1.5% | 6.4% | -8.7% | -4.1% | 3.0% | 22.8%
O=C(CCCN1C(=O)/C(=C/c2cccc(Br)c2)SC1=S)NCCCN1CCOCC1 | -28.8% | 10µM* | 44.7µM* | 44.7µM* | -7.8% | -19.0%
Cc1cc(C)c(OCC(=O)N(Cc2ccc(N(C)C)cc2)Cc2ccco2)c(C)c1 | · | 8.91µM* | 12.6µM* | 20µM* | 3.0% | ?
COc1cc(C2C(C(=O)c3ccco3)=C(O)C(=O)N2CC2CCCO2)ccc1O (stereo not drawn) | 5.8% | ? | 50.1µM* | ? | 2.7% | 10.5%
CCOC(=O)c1c(S(=O)(=O)N2CCCC(C(=O)Nc3ccc(OCC)cc3)C2)c(C)n(C)c1C (stereo not drawn) | · | 0.6% | 3.3%[59 µM] | -15.0% | 10.8% | -3.8%
CCOc1ccccc1-n1nnnc1SCC(=O)OC | -10.9% | 2.9% | 6.1% | -5.4%[57.1 µM] | -23.7% | 30.4%
COc1ccc(C2(C)NC(=O)N(CC(=O)NC3CCCC3)C2=O)cc1OC (stereo not drawn) | -2.6% | 15.0% | -0.7%[12.7 µM] | -9.4% | 1.3% | 50.6%
Cc1cc(C)n(CCCNCC(O)c2ccccc2)n1 (stereo not drawn) | -4.9% | ? | 22.4µM* | 79.4µM* | -13.7% | ?
CC(=O)N1CCN(c2ccc(NC(=S)NC(=O)c3ccccc3)cc2)CC1 | -13.9% | 0.3% | -24.7%[59 µM] | ? | -23.3% | -17.3%
O=C(NNc1nc(-c2ccccc2)cs1)c1cccs1 | -7.2% | ? | 5.6%[59 µM] | -26.6% | 7.5% | 22.2%
CC1(C)Cc2c(sc3[nH]c(=S)n(Cc4ccco4)c(=O)c23)CO1 | ? | -3.1% | 50.1µM* | ? | -7.3% | -7.7%
CCNC(=S)N1CCN(CC)CC1 | -21.4% | 56.2µM* | 25.1µM* | 3.16µM* | -5.2% | ?
CC(=O)c1cnc2nc(SCc3ccc(C)cc3)nn2c1C | 23.8µM* | -2.4% | 21.6% | ? | ? | 1.5%
COc1ccc(OC)c(CN2CCCCCC2)c1 | -8.7% | 79.4µM* | 44.7µM* | 14.1µM* | 0.4% | ?
NC(=O)[C@@H]1CCCNc2c(F)cc([N+](=O)[O-])cc2C(=O)N[C@@H](CCC(=O)O)C(=O)N[C@@H](CO)C(=O)N1 | -7.9% | -35.8% | 79.4µM* | -22.1% | -5.3% | 23.9%
Cc1cccc(N2C(=O)CC(Sc3ncn[nH]3)C2=O)c1 (stereo not drawn) | 26.7µM* | -25.3% | 7.08µM* | ? | 7.9% | ?
O=C1Nc2ccccc2/C1=C/c1cnc(-c2ccccc2)[nH]1 | -7.5% | -27.3% | -8.8% | -28.5% | -3.4% | 40.5%
CCOC(=O)C1CCCN(S(=O)(=O)c2cc3c(cc2C)NC(=O)CO3)C1 (stereo not drawn) | · | -21.5% | -1.0%[59 µM] | -19.7% | 10.1% | 21.3%
Cc1ccc(-c2cc(C(=O)N3CCN(c4ncccn4)CC3)c3ccccc3n2)cc1 | 0.8% | -35.0% | 44.7µM* | -12.9% | -7.3% | 25.9%
CCOC(=O)c1c(NC(=O)COc2c(C)cc(Cl)cc2Cl)sc2c1CCCC2 | · | -5.5% | -38.4%[59 µM] | -4.6% | -8.5% | 24.1%
COc1ccc(NC(=O)c2cccc(S(=O)(=O)N3CCc4ccccc43)c2)cn1 | -3.2% | ? | -29.1% | -2.4% | 4.5% | 20.5%
SMILES | PLK1 PBD block | BAZ2B inh | G9a block | JMJD2A Tudor inh | VDR inh | HP1b binding inh
COc1ccc(/C=N/Nc2nc(NCc3ccco3)nc(Nc3ccc(OC)cc3)n2)cc1 | -1.9% | ? | -13.4%[59 µM] | -34.9% | 11.2% | 11.0%
Cc1ccc(C2/C(=C(\O)c3ccc4c(c3)OCCO4)C(=O)C(=O)N2Cc2cccnc2)cc1 (stereo not drawn) | -2.1% | -19.8%[57.1 µM] | 56.2µM* | -30.1% | -12.4% | 27.5%
Cc1ccc(Cn2cc(CCC(=O)NCC(C)c3ccccc3)c3ccccc32)cc1 (stereo not drawn) | · | ? | -37.9%[59 µM] | -9.9% | 5.8% | 21.7%
COc1ccc(-c2ccc3ncnc(NCc4cccs4)c3c2)cc1 | · | · | · | -21.3% | · | ·
Cc1cccc(C(=O)N2CCc3cc(CNS(=O)(=O)c4ccc(Cl)s4)ccc32)c1 | · | 4.4% | 5.2%[59 µM] | 0.0% | 10.8% | 29.6%[57 µM]
COc1cccc(C(=O)N(C)CC2CCN(CCc3cccc(C(F)(F)F)c3)CC2)c1 | 0.6% | 6.3% | 14.0% | -4.1% | -11.3% | 45.6%
Nc1cccc2c1C(=O)c1ccc(Cl)cc1C2=O | ? | · | · | 14.1µM* | 4.4% | ?
CNC(=O)c1cnn2c(C)cc(C)nc12 | · | · | · | -21.3% | · | ·
NS(=O)(=O)c1cc2c(cc1Cl)NC(CSCc1ccccc1)=NS2(=O)=O | -2.1% | 89.1µM* | -125.6%[59 µM] | 0.0% | 3.1% | 15.0%
Cc1cc(C(=O)CSc2nc3ccccc3[nH]2)c(C)n1Cc1ccco1 | -16.0% | ? | 14.1µM* | ? | -1.4% | -14.1%
N#Cc1c(N)[nH]c(=S)c(C#N)c1-c1ccccc1 | ? | · | 1.12µM* | ? | ? | -4.9%
Cc1cc(C)n2nc(CC#N)c(C#N)c2n1 | ? | -11.0% | -5.3% | -23.0% | 7.9% | 6.1%
CCc1cn([C@H]2C[C@H](O)[C@@H](CO)O2)c(=O)[nH]c1=O | -1.3% | 9.7% | 8.0%[12.7 µM] | -12.9% | -16.3% | 43.2%
COc1ccc(Nc2nc(-c3ccccc3)c3cc(Br)ccc3n2)cc1 | · | ? | 12.6µM* | ? | 3.2% | 10.8%
Cc1ccnc(SCc2cc(=O)c(OC(=O)c3cc([N+](=O)[O-])ccc3Cl)co2)n1 | 23.8µM* | -36.3% | ? | ? | -11.9% | 3.7%
COc1ccc(-c2c(C)nn3c(N)c(-c4ccccc4)cnc23)cc1OC | -1.1% | -2.8% | 4.5% | -18.7% | -12.1% | 36.1%
O=C(CCC(=O)c1ccc(-c2ccccc2)cc1)Nc1cccnc1 | 2.4% | -9.5% | 50.1µM* | -12.0% | -3.6% | 42.6%
CCCn1c(N)c(N(CCOC)C(=O)c2cc(-c3ccco3)nc3ccccc23)c(=O)[nH]c1=O | -16.7% | ? | 39.8µM* | ? | 5.7% | 14.0%
